Experimental data published in the supplement of paper PMC10646978.
± gives the standard deviation.

Assays:
Conditions in all cases: modulator concentration 10 µM
[1] = system: RAW-Dual (murine macrophage reporter line); assay: NF-kB reporter (SEAP) activity fold change vs agonist alone; higher = enhanced NF-kB activity
Procedure, shortened: (§1)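 Compound reached 10 μM final in each well by pin transfer, onto RAW-Dual murine macrophage reporter cells seeded at 50 000 per well in 384-well plates. After 1 hour at 37 °C, the cells were stimulated overnight with a PRR agonist. SEAP in the supernatant was read with QUANTI-Blue at 620 nm absorbance for NF-κB, and Lucia luciferase was read with QUANTI-Luc luminescence for IRF. Each signal was turned into fold change against the mean agonist-only control on the same plate, and two replicate plates were averaged with propagated errors.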

[2] = system: RAW-Dual (murine macrophage reporter line); assay: IRF reporter (Lucia luciferase) activity fold change vs agonist alone; higher = enhanced IRF activity
Procedure, shortened: as §1

[3] = system: RAW-Dual (murine macrophage reporter line); assay: viability score (confluency relative to resting cells, overnight) (fraction); higher = more viable, active = viable (0.7 or more)
Procedure, shortened: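 Two confluency masks, generated with IncuCyte software over all imaged wells, were applied to IncuCyte images of RAW-Dual macrophages. The cells, in 384-well plates, had been exposed overnight to 10 μM final compound. The viability score is confluency as a fraction of resting cells, and a compound met the cutoff only with both masks above 70% of resting cells.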

[4] = agonist: CpG ODN 1826 0.5 ug/mL

Row | Structure (SMILES) | NF-kB reporter [1, 4] | NF-kB reporter ([1]; agonist: LPS 0.1 ug/mL) | NF-kB reporter ([1]; agonist: MPLA […]) | IRF reporter ([2]; agonist: 3'3'-cGAMP 10 ug/mL) | IRF reporter ([2]; agonist: LPS 0.1 ug/mL) | IRF reporter ([2]; agonist: MPLA […]) | viability score [3]
1 | CN(C)CCC=C1c2ccccc2COc2ccccc21.Cl | 0.758 ± 0.18 | 1.01 ± 0.054 | 1.06 ± 0.067 | 0.576 ± 0.031 | 1.22 ± 0.21 | 1.17 ± 0.2 | 0.978 (active)
2 | CS(=O)(=O)C1CC2CCC(C1)N2C(=O)c1cccc(Oc2ccc(F)cc2)c1 (stereo not drawn) | 1.07 ± 0.09 | 1.13 ± 0.097 | 1.06 ± 0.15 | 0.94 ± 0.048 | 1.2 ± 0.085 | 1.33 ± 0.17 | 0.99 (active)
3 | Cc1c(Cl)cccc1S(=O)(=O)NCc1ccnc(N2CCCC2=O)c1 | 1.01 ± 0.055 | 1.03 ± 0.094 | 0.92 ± 0.043 | 0.993 ± 0.057 | 1.07 ± 0.079 | 1.03 ± 0.093 | 0.957 (active)
4 | Cc1nc(SCC(=O)N2CCCCCC2)[nH]c(=O)c1C | 1.15 ± 0.077 | 1.17 ± 0.14 | 0.909 ± 0.04 | 1 ± 0.064 | 1.07 ± 0.14 | 0.977 ± 0.3 | 1 (active)
5 | CC(=NOCON=C(C)c1ccc(F)cc1F)c1ccc(F)cc1F | 0.843 ± 0.067 | 0.907 ± 0.062 | 0.974 ± 0.086 | 0.991 ± 0.05 | 1.39 ± 0.085 | 1.53 ± 0.15 | 1 (active)
6 | COc1ccc(Cl)cc1NS(=O)(=O)c1c(C)cc(C)cc1C | 0.993 ± 0.14 | 0.937 ± 0.062 | 1.46 ± 0.12 | 1.24 ± 0.11 | 1.16 ± 0.11 | 1.04 ± 0.12 | 0.982 (active)
7 | Cc1ccc(S(=O)(=O)n2nnc3ccccc32)cc1C | 1.07 ± 0.11 | 1.04 ± 0.092 | 0.991 ± 0.034 | 0.928 ± 0.059 | 0.982 ± 0.14 | 1 ± 0.23 | 1 (active)
8 | Cl.Nc1c2c(nc3ccccc13)CCCC2 | 0.172 ± 0.048 | 0.751 ± 0.041 | 0.918 ± 0.06 | 0.616 ± 0.024 | 0.806 ± 0.25 | 0.837 ± 0.12 | 0.995 (active)
9 | Cc1cc(OCc2nc(-c3ccc(Cl)cc3Cl)no2)ccc1Br | 1.03 ± 0.17 | 0.988 ± 0.12 | 1.63 ± 0.8 | 0.984 ± 0.039 | 1.15 ± 0.13 | 1.15 ± 0.21 | 1.01 (active)
10 | CSCCC(NC(C)=O)C(=O)N1CCc2nc3ccc(Cl)cn3c(=O)c2C1 (stereo not drawn) | 1.42 ± 0.35 | 0.918 ± 0.047 | 1.06 ± 0.12 | 1.01 ± 0.043 | 1.24 ± 0.17 | 1.29 ± 0.21 | 0.986 (active)
11 | COc1cc(C2C(C(=O)c3ccccc3)=C(O)C(=O)N2c2cccnc2)ccc1O (stereo not drawn) | 0.915 ± 0.14 | 0.595 ± 0.13 | 0.582 ± 0.1 | 0.758 ± 0.068 | 0.849 ± 0.074 | 0.785 ± 0.13 | 0.97 (active)
12 | O=C(CCCCCCNC(=O)c1cnc(N(c2ccccc2)c2ccccc2)nc1)NO | 1.14 ± 0.067 | 0.318 ± 0.026 | 0.797 ± 0.15 | 0.954 ± 0.08 | 2.78 ± 0.69 | 3.16 ± 1 | 0.95 (active)
13 | O=C(Cn1cnc(-c2ccc(F)cc2)cc1=O)N1CCOCC1 | 0.891 ± 0.06 | 1.07 ± 0.13 | 1.18 ± 0.075 | 1.04 ± 0.047 | 1.3 ± 0.27 | 1.44 ± 0.45 | 0.99 (active)
14 | COC(=O)C1=C(C)NC(C)=C(C(=O)OC)C1c1ccccc1[N+](=O)[O-] | 1.27 ± 0.1 | 1.33 ± 0.073 | 1.82 ± 0.17 | 0.374 ± 0.017 | 0.585 ± 0.035 | 0.414 ± 0.038 | 0.907 (active)
